Results as given in PubChem BioAssay (Tox21).
Where “and” joins values, the source holds several entries; their conditions need not be identical. Equal entries are not always repeated. Results filed as inconclusive are left out. A call without a number means that no potency is given here. Calls of active or inactive are those of the source. Unless noted, calls follow the shape of the dose curve; as a rule, active = well fitted curve in the direction sought with a large enough effect in the repeat runs; inconclusive = weak or mixed curves; inactive = no such curve, though single readings can be large; an effect the other way counts as inactive or inconclusive.

Key:
[1] = target: Acetylcholinesterase (Homo sapiens) (UniProt P22303); experiment: Acetylcholinesterase (AChE) small molecule antagonists: fluorescence cell-based qHTS assay (AID 1347398; calls by dose curve; also: nearly all actives have a fitted effect of over 50% in size; also: potency is read from the fitted curve at half-maximal effect); conditions: Potency: AChE activity
Sequence of Acetylcholinesterase (Homo sapiens) (P22303 whole entry, looked up): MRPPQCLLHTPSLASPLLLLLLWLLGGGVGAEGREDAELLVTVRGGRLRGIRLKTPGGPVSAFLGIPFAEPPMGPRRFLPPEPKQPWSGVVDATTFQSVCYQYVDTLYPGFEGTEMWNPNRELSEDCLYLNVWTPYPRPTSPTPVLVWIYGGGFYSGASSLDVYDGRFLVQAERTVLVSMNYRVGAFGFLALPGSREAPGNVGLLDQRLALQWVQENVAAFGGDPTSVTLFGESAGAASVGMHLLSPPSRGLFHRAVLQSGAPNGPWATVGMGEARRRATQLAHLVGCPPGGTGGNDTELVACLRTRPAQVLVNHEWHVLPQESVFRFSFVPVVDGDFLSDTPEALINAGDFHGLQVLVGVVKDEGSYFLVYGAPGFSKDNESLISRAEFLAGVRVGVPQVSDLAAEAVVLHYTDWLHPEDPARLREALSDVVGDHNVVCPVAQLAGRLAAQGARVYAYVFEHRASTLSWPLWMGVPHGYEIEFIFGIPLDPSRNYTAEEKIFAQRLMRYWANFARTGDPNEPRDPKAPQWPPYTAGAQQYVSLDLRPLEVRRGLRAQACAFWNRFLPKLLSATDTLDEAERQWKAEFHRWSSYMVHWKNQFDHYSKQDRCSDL
Procedure, shortened: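 Human SH-SY5Y cells were plated overnight at 37 C, exposed to compound for 30 min at 37 C, 5% CO2, then given acetylthiocholine plus Thiolite Green for 40 min at room temperature; thiocholine fluorescence (Ex/Em 490/520 nm) reports endogenous AChE activity.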

[2] = target: Acetylcholinesterase (Homo sapiens) (UniProt P22303); experiment: Acetylcholinesterase (AChE) small molecule antagonists: enzyme-based qHTS assay with human liver microsomes (AID 1347399; calls by dose curve; also: nearly all actives have a fitted effect of over 60% in size); conditions: Potency: qHTS inhibition
Procedure, shortened: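 Recombinant human AChE (50 mU/mL in the enzyme mix) and human liver microsomes (0.25 mg/mL final) were preincubated with compound and NADPH (0.25 mg/mL final) for 30 min at 37 C. Acetylthiocholine/DTNB was then added; thiocholine was read colorimetrically after 10 min at room temperature.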

[3] = target: Cytochrome P450 2C19 (Homo sapiens) (UniProt P33261); experiment: Cytochrome P450 Family 2 Subfamily C Member 19 (CYP2C19) small molecule antagonists: luciferase reporter qHTS assay (AID 1671197); also: nearly all actives have a fitted effect of over 65% in size; also: potency is read from the fitted curve at half-maximal effect
Sequence of Cytochrome P450 2C19 (Homo sapiens) (P33261 whole entry, looked up): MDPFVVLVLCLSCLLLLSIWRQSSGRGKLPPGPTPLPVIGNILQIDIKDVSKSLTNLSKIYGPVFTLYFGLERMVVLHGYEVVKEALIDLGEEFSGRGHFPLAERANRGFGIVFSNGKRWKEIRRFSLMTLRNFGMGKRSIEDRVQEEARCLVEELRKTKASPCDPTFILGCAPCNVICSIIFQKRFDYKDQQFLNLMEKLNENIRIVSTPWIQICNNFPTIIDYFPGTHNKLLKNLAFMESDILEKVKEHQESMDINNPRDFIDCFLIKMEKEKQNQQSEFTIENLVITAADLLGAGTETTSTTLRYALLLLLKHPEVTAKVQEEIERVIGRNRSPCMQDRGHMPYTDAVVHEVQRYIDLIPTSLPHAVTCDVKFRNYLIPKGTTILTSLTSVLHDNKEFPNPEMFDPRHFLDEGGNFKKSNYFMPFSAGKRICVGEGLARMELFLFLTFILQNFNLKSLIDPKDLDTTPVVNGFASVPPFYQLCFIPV
Procedure, shortened: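 Inhibition of CYP2C19 was scored from loss of luminescence in a P450-Glo proluciferin substrate assay, NADPH-started and run 1 h at 37C, with ketoconazole as positive control.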

[4] = target: Cytochrome P450 2C9 (Homo sapiens) (UniProt P11712); experiment: Cytochrome P450 Family 2 Subfamily C Member 9 (CYP2C9) small molecule antagonists: luciferase reporter qHTS assay (AID 1671198); also: nearly all actives have a fitted effect of over 50% in size; also: potency is read from the fitted curve at half-maximal effect
Sequence of Cytochrome P450 2C9 (Homo sapiens) (P11712 whole entry, looked up): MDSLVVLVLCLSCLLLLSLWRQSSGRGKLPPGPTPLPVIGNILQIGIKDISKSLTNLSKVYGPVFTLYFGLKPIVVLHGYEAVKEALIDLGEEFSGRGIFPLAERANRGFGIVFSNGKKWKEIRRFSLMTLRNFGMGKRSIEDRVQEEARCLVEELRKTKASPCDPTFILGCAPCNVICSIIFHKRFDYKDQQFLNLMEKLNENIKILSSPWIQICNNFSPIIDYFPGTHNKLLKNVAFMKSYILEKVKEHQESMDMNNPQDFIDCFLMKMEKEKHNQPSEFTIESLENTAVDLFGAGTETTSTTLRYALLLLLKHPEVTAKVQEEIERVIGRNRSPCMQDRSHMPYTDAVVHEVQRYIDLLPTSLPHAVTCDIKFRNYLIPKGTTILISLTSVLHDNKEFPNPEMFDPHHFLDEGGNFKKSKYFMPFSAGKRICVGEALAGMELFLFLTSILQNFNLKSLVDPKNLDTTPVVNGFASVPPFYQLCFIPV
Procedure, shortened: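 CYP2C9 activity was measured with a P450-Glo proluciferin substrate. Enzyme–substrate mix was held with compound for 10 min at room temperature, then NADPH regeneration solution was added for 1 h at 37C. Luciferin product was read as luminescence.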

[5] = target: Cytochrome P450 1A2 (Homo sapiens) (UniProt P05177); experiment: Cytochrome P450 Family 1 Subfamily A Member 2 (CYP1A2) small molecule antagonists: luciferase reporter qHTS assay (AID 1671199); also: nearly all actives have a fitted effect of over 50% in size; also: potency is read from the fitted curve at half-maximal effect
Sequence of Cytochrome P450 1A2 (Homo sapiens) (P05177 whole entry, looked up): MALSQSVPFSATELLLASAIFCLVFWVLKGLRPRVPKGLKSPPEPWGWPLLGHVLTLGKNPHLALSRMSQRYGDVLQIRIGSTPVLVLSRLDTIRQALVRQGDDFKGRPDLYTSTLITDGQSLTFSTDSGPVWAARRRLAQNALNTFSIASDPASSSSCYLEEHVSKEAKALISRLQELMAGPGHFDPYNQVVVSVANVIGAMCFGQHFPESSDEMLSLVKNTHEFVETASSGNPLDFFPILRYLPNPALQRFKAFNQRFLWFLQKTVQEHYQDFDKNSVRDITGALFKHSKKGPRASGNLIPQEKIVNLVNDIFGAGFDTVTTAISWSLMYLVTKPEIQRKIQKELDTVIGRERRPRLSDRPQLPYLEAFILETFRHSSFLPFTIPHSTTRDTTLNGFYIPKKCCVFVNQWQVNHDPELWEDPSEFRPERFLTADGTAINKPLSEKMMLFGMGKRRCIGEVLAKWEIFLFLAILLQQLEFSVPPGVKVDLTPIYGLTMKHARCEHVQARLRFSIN
Procedure, shortened: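 Signal from luciferin formed by CYP1A2 from a proluciferin substrate is read as luminescence, expressed in relative luminescence units. Compounds sit with enzyme 10 min, NADPH-driven reaction runs 1 h, all at room temperature.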

[6] = target: Voltage-gated inwardly rectifying potassium channel KCNH2 (Homo sapiens) (UniProt Q12809); experiment: Human Ether-a-go-go-Related Gene (hERG) channel small molecule antagonists: fluorescence cell-based qHTS assay (AID 1671200); also: nearly all actives have a fitted effect of over 50% in size; also: potency is read from the fitted curve at half-maximal effect
Sequence of Voltage-gated inwardly rectifying potassium channel KCNH2 (Homo sapiens) (Q12809 whole entry, looked up): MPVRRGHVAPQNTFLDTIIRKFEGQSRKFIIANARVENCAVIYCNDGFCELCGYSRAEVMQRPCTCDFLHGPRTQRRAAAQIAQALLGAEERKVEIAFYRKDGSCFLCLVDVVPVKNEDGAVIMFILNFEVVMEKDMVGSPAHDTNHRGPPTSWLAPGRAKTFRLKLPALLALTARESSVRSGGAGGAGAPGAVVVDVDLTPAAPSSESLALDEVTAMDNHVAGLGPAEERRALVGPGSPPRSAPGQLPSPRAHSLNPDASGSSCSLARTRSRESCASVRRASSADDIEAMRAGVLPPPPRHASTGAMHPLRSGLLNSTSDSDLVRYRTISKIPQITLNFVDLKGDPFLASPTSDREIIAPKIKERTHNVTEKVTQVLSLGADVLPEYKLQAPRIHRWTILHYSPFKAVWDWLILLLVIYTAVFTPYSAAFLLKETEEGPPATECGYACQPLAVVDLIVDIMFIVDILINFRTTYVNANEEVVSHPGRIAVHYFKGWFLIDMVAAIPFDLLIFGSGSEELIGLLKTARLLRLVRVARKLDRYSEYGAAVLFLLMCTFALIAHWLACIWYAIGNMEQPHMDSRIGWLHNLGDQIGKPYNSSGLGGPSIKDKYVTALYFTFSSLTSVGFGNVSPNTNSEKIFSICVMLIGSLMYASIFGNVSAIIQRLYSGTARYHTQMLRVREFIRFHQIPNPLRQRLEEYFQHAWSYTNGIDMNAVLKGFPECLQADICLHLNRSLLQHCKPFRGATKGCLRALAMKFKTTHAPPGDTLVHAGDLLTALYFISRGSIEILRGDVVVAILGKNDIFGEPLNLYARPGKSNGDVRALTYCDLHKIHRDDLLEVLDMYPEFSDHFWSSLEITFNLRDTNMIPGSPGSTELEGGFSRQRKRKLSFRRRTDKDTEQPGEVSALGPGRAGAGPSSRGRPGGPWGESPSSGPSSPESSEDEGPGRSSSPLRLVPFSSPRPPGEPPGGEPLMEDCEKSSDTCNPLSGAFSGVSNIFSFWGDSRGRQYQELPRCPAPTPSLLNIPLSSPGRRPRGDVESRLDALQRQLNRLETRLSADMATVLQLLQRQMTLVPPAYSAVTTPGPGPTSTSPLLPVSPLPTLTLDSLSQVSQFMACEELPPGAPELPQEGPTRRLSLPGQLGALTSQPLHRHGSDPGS
Procedure, shortened: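 Channel function was assessed by thallium flux. Cells seeded the previous day and kept at 37 C took up FluxOR II dye over 1 h in the dark at room temperature, then sat another 10 min before stimulation.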

[7] = target: Cytochrome P450 3A4 (Homo sapiens) (UniProt P08684); experiment: Cytochrome P450 Family 3 Subfamily A Member 4 (CYP3A4) small molecule antagonists: luciferase reporter qHTS assay (AID 1671201); also: nearly all actives have a fitted effect of over 50% in size; also: potency is read from the fitted curve at half-maximal effect
Sequence of Cytochrome P450 3A4 (Homo sapiens) (P08684 whole entry, looked up): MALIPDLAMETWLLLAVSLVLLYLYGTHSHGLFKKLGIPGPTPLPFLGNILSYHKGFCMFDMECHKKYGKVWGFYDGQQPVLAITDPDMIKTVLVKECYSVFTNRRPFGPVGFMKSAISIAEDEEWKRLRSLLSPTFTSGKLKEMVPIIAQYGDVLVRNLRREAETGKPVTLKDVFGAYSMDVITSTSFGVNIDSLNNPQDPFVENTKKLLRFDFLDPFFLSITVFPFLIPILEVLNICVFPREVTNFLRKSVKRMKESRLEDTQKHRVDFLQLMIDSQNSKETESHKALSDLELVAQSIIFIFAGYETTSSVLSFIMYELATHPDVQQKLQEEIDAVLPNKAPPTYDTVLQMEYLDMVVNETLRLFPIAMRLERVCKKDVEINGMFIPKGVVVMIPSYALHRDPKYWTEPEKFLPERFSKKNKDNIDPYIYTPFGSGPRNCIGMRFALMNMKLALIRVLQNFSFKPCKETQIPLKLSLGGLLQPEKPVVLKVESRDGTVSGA
Procedure, shortened: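 Compounds in DMSO were pin-transferred onto CYP3A4 enzyme-substrate mix and held 10 min at room temperature. NADPH regenerating solution started the reaction for 1 h; luciferin detection reagent stopped it, and luminescence was read after 20 min.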

[8] = target: Cytochrome P450 2D6 (Homo sapiens) (UniProt P10635); experiment: Cytochrome P450 Family 2 Subfamily D Member 6 (CYP2D6) small molecule antagonists: luciferase reporter qHTS assay (AID 1671196); also: nearly all actives have a fitted effect of over 50% in size; also: potency is read from the fitted curve at half-maximal effect
Sequence of Cytochrome P450 2D6 (Homo sapiens) (P10635 whole entry, looked up): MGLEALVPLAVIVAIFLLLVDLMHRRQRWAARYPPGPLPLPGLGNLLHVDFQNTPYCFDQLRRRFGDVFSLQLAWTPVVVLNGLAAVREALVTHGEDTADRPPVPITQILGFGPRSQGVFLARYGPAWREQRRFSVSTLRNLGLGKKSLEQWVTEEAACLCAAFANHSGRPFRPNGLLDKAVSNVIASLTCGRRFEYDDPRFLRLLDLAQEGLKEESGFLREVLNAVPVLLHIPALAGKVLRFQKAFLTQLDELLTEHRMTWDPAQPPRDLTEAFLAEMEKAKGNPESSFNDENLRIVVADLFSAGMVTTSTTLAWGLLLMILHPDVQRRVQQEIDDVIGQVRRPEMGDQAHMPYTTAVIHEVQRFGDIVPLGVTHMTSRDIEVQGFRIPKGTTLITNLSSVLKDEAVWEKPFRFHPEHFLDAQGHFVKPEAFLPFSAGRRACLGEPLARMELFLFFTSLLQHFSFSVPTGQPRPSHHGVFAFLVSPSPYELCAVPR
Procedure, shortened: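 Inhibition of CYP2D6 was gauged by loss of luminescence, since light produced tracks the luciferin generated from a proluciferin substrate. A 10 min room-temperature preincubation preceded 1 h NADPH-supported turnover.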

SMILES	Potency [1]	Potency [2]	Potency [3]	Potency [4]	Potency [5]	Potency [6]	Potency [7]	Potency [8]
Nc1ccc(Cc2ccc(N)c(Cl)c2)cc1Cl	inactive	inactive	6.86 µM (active)	61.2 µM (active)	27.3 µM (active)	inactive	3.44 µM (active)	
Nc1ccc([N+](=O)[O-])cc1Cl	inactive	inactive	inactive	inactive	25.2 µM (active)	inactive	inactive	
CCS(=O)(=O)c1cccnc1S(=O)(=O)NC(=O)Nc1nc(OC)cc(OC)n1	inactive	inactive	63.3 µM (active)	71 µM (active)		inactive		
Oc1ccc(C(c2ccc(O)cc2)(C(F)(F)F)C(F)(F)F)cc1	inactive	inactive	5 µM (active) and 2.83 µM (active)	3.16 µM (active) and 2 µM (active)	inactive	43.4 µM (active)	35.4 µM (active) and 35.6 µM (active)	
Clc1ccc(-c2ccc(Cl)c(Cl)c2Cl)c(Cl)c1Cl	inactive	inactive	1.91 µM (active)	17 µM (active)	33.9 µM (active)	inactive	inactive	
CC(C)N1C(=O)N(c2ccccc2)CSC1=NC(C)(C)C	inactive	inactive	7.1 µM (active)	6.33 µM (active)	31.7 µM (active)		31.7 µM (active)	
S=C(SSC(=S)N1CCCCC1)N1CCCCC1	38.9 µM (active)	inactive	6.92 µM (active)	6.92 µM (active)		inactive		
CC(C)(COCC1CO1)COCC1CO1 (configuration not stated)	inactive	inactive	79.6 µM (active)	inactive	inactive	inactive	inactive	
Oc1ccccc1Br	inactive	inactive	inactive	inactive	inactive	inactive	inactive	
NNC(=O)c1ccccc1	inactive	inactive	41 µM (active)	41 µM (active)	32.6 µM (active)	inactive	36.6 µM (active)	
c1ccc(Nc2ccc3ccccc3c2)cc1	inactive	inactive	7.06 µM (active) and 5.64 µM (active)	35.4 µM (active) and 31.7 µM (active)	3.54 µM (active) and 3.56 µM (active)	inactive	22.3 µM (active) and 35.6 µM (active)	
Oc1ccc(C(=C(Cl)Cl)c2ccc(O)cc2)cc1	inactive	inactive	12.6 µM (active)	5.63 µM (active)	39.8 µM (active)		11.2 µM (active)	
Clc1ccc(C(c2ccccc2Cl)C(Cl)(Cl)Cl)cc1 (configuration not stated)	inactive	inactive	637 nM (active) and 234 nM (active)	22.6 µM (active) and 10.4 µM (active)	inactive		inactive	
CC(=O)Nc1ccc2c(c1)Cc1ccccc1-2	inactive	inactive	18.1 µM (active)	25.6 µM (active)	3.22 µM (active)	inactive	64.3 µM (active)	
N#Cc1c(-c2ccc(Cl)cc2)[nH]c(C(F)(F)F)c1Br	inactive	inactive	39.9 µM (active)	11.2 µM (active)	0.317 µM (active)		inactive	
C=COCCCl	inactive	inactive	inactive	inactive	inactive	inactive	inactive	
OC(c1ccc(Cl)cc1)(c1ccc(Cl)cc1)C(Cl)(Cl)Cl	inactive	inactive	0.0564 µM (active)	5.03 µM (active)	14.2 µM (active)	24.5 µM (active)	inactive	
CCCCCCCCCCCCCC[P+](CCCCCC)(CCCCCC)CCCCCC (tested in a mixture with another compound)	71 µM (active)	inactive	20 µM (active)	22.5 µM (active)	22.5 µM (active)	0.692 µM (active)	5.03 µM (active)	
CC(C)(O)c1cnn2c(-c3ccc(F)c(-c4c(F)cccc4C#N)c3)cnc2n1	28.3 µM (active)	inactive	8.94 µM (active)	1.26 µM (active)		inactive	35.6 µM (active)	
ClCc1ccccc1CCl	inactive	inactive	inactive	inactive		inactive	inactive	
CCc1cc(C)cc(CC)c1-c1c(OC(=O)C(C)(C)C)n2n(c1=O)CCOCC2	inactive	inactive		inactive	inactive	inactive	8.94 µM (active)	
COC(=O)N(C(=O)N1CO[C@@]2(C(=O)OC)Cc3cc(Cl)ccc3C2=N1)c1ccc(OC(F)(F)F)cc1	inactive	inactive	0.154 µM (active)	2.73 µM (active)		inactive	2.44 µM (active)	
ClC1=C(Cl)[C@]2(Cl)[C@H]3[C@H]([C@H]4C=C[C@H]3C4)[C@@]1(Cl)C2(Cl)Cl	inactive	inactive	15.9 µM (active)		inactive		1 µM (active)	
COc1ccc(OC)c(C=O)c1	inactive	inactive			28.3 µM (active)	inactive	inactive	
Oc1ccc(C2(c3ccc(O)cc3)CCCCC2)cc1	inactive	inactive	37.8 µM (active)	33.7 µM (active)			23.9 µM (active)	
N#CCCC(Br)(C#N)CBr (configuration not stated)	inactive		11.2 µM (active)	8.94 µM (active)	15.9 µM (active)	27.5 µM (active)	inactive	inactive

SMILES	Potency [1]	Potency [2]	Potency [3]	Potency [4]	Potency [5]	Potency [6]	Potency [7]	Potency [8]
[Hg+2].[I-].[I-]	28.3 µM (active)		1.42 µM (active)	0.564 µM (active)	3.56 µM (active)	inactive	2.24 µM (active)	2 µM (active)
CSCCCN=C=S	inactive	inactive	71 µM (active)		inactive		inactive	
CC1(C)C(/C=C(\Cl)C(F)(F)F)C1C(=O)OC(C#N)c1cccc(Oc2ccccc2)c1 (configuration not stated)	inactive	inactive	8.09 µM (active)	8.09 µM (active)		inactive	inactive	
CC(=O)C(Cl)(Cl)Cl	inactive	inactive	54.5 µM (active)	15.3 µM (active)		inactive	inactive	
Clc1ccc(Oc2ccccc2)cc1	inactive	inactive		inactive			inactive	
O=C(Cl)c1ccc(Cl)cc1	inactive	inactive			inactive	inactive	inactive	
CCOP(=S)(OCC)SCCS(=O)(=O)CC	35.6 µM (active)		0.1 µM (active)	0.894 µM (active)	35.6 µM (active)	inactive	1.59 µM (active)	2.24 µM (active)
CCCCN(CCCC)C(=S)[S-].CCCCN(CCCC)C(=S)[S-].[Zn+2]	inactive	inactive	79.6 µM (active)	20 µM (active)		inactive	28.3 µM (active)	
CCCCOCN(C(=O)CCl)c1c(CC)cccc1CC	inactive	inactive	0.894 µM (active)	3.99 µM (active)		inactive	7.1 µM (active)	
CC(C)(C)C(O)C(Oc1ccc(-c2ccccc2)cc1)n1cncn1 (configuration not stated)	inactive	inactive		10 µM (active)		inactive	0.448 µM (active)	
CCN(CC)c1c([N+](=O)[O-])cc(C(F)(F)F)c(N)c1[N+](=O)[O-]	inactive	inactive	20 µM (active)		0.356 µM (active)	inactive		
CC(=O)OC1(c2ccccc2)CCN(CCc2ccccc2)CC1	inactive	inactive	40.9 µM (active)		inactive	25.1 µM (active)	inactive	
O=C(Nc1ccc2[nH]ccc2c1)c1cc2cc(F)ccc2n1Cc1cccc(F)c1	inactive	inactive	6.33 µM (active)	3.56 µM (active)		inactive	2.52 µM (active)	
CC1(C)CN=C(NN=C(/C=C/c2ccc(C(F)(F)F)cc2)/C=C/c2ccc(C(F)(F)F)cc2)NC1	inactive	inactive	inactive			0.389 µM (active)	inactive	
COc1cccc2c1C(=O)c1c(O)c3c(c(O)c1C2=O)C[C@@](O)(C(=O)CO)CC3OC1CC(N2CCOC(OC)C2)C(O)C(C)O1 (some centres not stated)	11 µM (active)	inactive		4.36 µM (active)	inactive	inactive		
CC(C)OC(=O)C(O)(c1ccc(Cl)cc1)c1ccc(Cl)cc1	inactive	inactive	2 µM (active)	8.94 µM (active)		21.9 µM (active)	inactive	
O=S(=O)(c1ccc(Cl)cc1)c1ccc(Cl)cc1	inactive	inactive	0.161 µM (active)		34 µM (active)	47.7 µM (active)		
C[C@H]1CC[C@@H]2[C@@H](C)[C@H]3[C@H](C[C@H]4[C@@H]5CC=C6CC(O[C@@H]7O[C@H](CO)[C@H](O)[C@H](O[C@@H]8O[C@H](CO)[C@@H](O)[C@H](O)[C@H]8O)[C@H]7O[C@H]7O[C@@H](C)[C@H](O)[C@@H](O)[C@H]7O)CC[C@]6(C)[C@H]5CC[C@]34C)N2C1 (some centres not stated)	2.92 µM (active)	inactive	inactive	inactive		inactive	inactive	
N#CC(Cl)Cl	inactive	inactive			61.6 µM (active)	inactive	inactive	
Nc1c(Oc2ccccc2)cc(O)c2c1C(=O)c1ccccc1C2=O	inactive	inactive		17.4 µM (active)	1.23 µM (active)	inactive	inactive	
Oc1cccc(-c2ccccc2)c1	inactive	inactive	35.6 µM (active)		17.8 µM (active)	inactive		
O=C(CBr)c1ccc(O)cc1	inactive	inactive		inactive	31.7 µM (active)	inactive	inactive	
COC12CC[C@@]3(C[C@@H]1C(C)(O)C(C)(C)C)[C@H]1Cc4ccc(O)c5c4[C@@]3(CCN1CC1CC1)[C@H]2O5 (some centres not stated)	inactive	inactive			inactive			
COP(N)(=S)OC	inactive	inactive		inactive	inactive	inactive	inactive	
C[C@@H]1O[C@@H](O[C@@H]2C=C3CC[C@@H]4[C@H](CC[C@]5(C)[C@@H](c6ccc(=O)oc6)CC[C@]45O)[C@@]3(C)CC2)[C@H](O)[C@H](O)[C@H]1O	inactive	inactive	inactive		inactive	inactive	inactive	
Cc1cc(C)c(C2=C(OC(=O)CC(C)(C)C)C3(CCCC3)OC2=O)c(C)c1	inactive	inactive			inactive	inactive	37.3 µM (active)	
